Compounds with a hit are over-represented: about 10% of the library has one in this group of screens.
KB-V1 MDR tox – KB-V1 MDR subline cytotoxicity | Potency, µM (highest dose often 46.1 µM), usual class: cytotoxic | 400,000 tested, 3.4% active | KB-V1 MDR cells viability, CellTiter-Glo, 72 h; further: nearly all actives have a fitted effect of over 60% in size
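Drug-selected KB-V1 cells, grown in DMEM lacking phenol red with 10% FBS, receive compound titrations; after three days at 37 degrees C, surviving cell ATP is quantified by CellTiter-Glo luminescence and responses normalized and curve-fitted.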
Gal4-VP16 FLuc – counter-screen for ROR gamma inhibitors: Gal4-VP16 reporter; Drosophila S2 Gal4-VP16 UAS-luciferase, luminescence, 20 h; Potency, µM (top dose mostly 53.6 µM), usual class: inhibitors; 310,000 tested, 3.5% active;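 further: Gal4-VP16 expression switched on by copper sulfate through the metallothionein promoter; nearly all actives have a fitted effect of over 50% in size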
MCF10A rerep – inducers of DNA re-replication in MCF 10A breast cells; MCF 10A DNA re-replication, Hoechst nuclear intensity, 48 h; Potency, µM (highest dose often 46.1 µM), actives largely listed as activators; 350,000 tested, 2.9% active; AID 624296; further: nearly all actives have a fitted effect of over 50% in size
RORgamma inh – ROR gamma (mouse) transcription inhibition; AID 2551; Potency, µM (titrated, usually from 53.6 µM), usual class: inhibitors; P51450; 310,000 tested, 5.4% active; Drosophila S2 Gal4-RORgamma UAS-luciferase reporter, 20 h; further: nearly all actives have a fitted effect of over 60% in size
Target sequence (P51450 whole entry, looked up, the tested form may be a part): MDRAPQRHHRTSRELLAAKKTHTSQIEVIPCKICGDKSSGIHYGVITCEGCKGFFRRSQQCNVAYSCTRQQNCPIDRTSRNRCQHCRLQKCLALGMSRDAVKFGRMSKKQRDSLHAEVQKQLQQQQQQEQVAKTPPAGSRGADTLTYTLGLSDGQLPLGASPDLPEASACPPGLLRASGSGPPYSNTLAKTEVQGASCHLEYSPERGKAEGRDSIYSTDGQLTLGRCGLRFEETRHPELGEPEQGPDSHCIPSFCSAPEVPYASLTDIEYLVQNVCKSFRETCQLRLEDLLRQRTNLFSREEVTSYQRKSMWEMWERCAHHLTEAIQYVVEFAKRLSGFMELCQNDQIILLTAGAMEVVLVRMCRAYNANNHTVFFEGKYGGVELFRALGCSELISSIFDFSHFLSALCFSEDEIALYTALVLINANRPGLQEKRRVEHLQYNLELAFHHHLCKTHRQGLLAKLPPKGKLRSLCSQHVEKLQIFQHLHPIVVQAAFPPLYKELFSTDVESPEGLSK
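Using a luciferase readout, inhibitors were identified by reduced reporter activity in Drosophila cells coexpressing a copper-inducible Gal4–ROR gamma fusion and UAS-driven Photinus luciferase, incubated 20 hr after 700 uM copper sulfate.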
SW480 rereplic – DNA re-replication induction in SW480 cells. Potency, µM (titrated, usually from 46.1 µM), hits mostly activators. SW480 DNA re-replication, Hoechst DNA content imaging, 48 h. 340,000 tested, 1.8% active; further: nearly all actives have a fitted effect of over 55% in size
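SW480 cells exposed to compounds for 48 hr at 37 C, 5% CO2, then Hoechst-stained 40 min. Nuclear DNA content imaged by fluorescence scanning (405 nm excitation, 500-530 nm emission); re-replication scored as increased high-intensity nuclei.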
KB-3-1 tox – KB-3-1 parental cell cytotoxicity. 400,000 tested, 1.4% active. KB-3-1 viability, CellTiter-Glo ATP luminescence, 72 h. AID 1347075. Potency, µM (series often up to 46.1 µM), actives largely listed as cytotoxic; further: nearly all actives have a fitted effect of over 60% in size
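Cells are dispensed, compounds pinned in, plates held at 37 °C for 72 h, then CellTiter-Glo is added and luminescence read after 10 minutes. Cell line: parental KB-3-1 in phenol-red-free DMEM, 10% FBS.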
Each line names hits and unclear results; the compound was inactive in the other large screens. The call rests on the fitted dose curve; in most records, active means well fitted curve in the direction sought with a large enough effect; inconclusive means small, poorly fitted or top-dose-only effect, or another doubt; inactive means no such curve, though single readings can be large; an effect the other way counts as inactive or inconclusive.

Cc1ccc(NC(=O)Cn2c(=O)n(CCC(=O)N3CCc4ccccc4C3)c(=O)c3ccccc32)c(C)c1	none (no result: Gal4-VP16 FLuc, MCF10A rerep, RORgamma inh, SW480 rereplic)
O=c1[nH]c2c(-c3nc(-c4ccc(Cl)cc4)cs3)c(O)cn2c2ccccc12	KB-3-1 tox inconclusive (no result: Gal4-VP16 FLuc, MCF10A rerep, RORgamma inh, SW480 rereplic)
CSc1ncccc1C(=O)N1CCN(S(=O)(=O)c2cc(C)ccc2C)CC1	none
COc1cccc(-c2cc(N(C)Cc3ccco3)ncn2)c1	RORgamma inh inconclusive (no result: KB-V1 MDR tox, MCF10A rerep, SW480 rereplic, KB-3-1 tox)
COc1ccccc1-c1noc(-c2ccncc2)n1	none
Cc1csc(NC(=O)c2cn3ccccc3n2)n1	KB-V1 MDR tox inconclusive, Gal4-VP16 FLuc 7.9µM, RORgamma inh 5µM, SW480 rereplic inconclusive, KB-3-1 tox inconclusive
COc1ccc(NC(=O)C2COc3ccccc3O2)cc1S(=O)(=O)N1CCOCC1 (stereo unspecified)	KB-V1 MDR tox 13µM (no result: Gal4-VP16 FLuc, RORgamma inh)
Cc1ccc(SCC(c2ccccc2)N2CCN(CCc3ccccc3)CCC2=O)cc1 (stereo unspecified)	RORgamma inh inconclusive (no result: KB-V1 MDR tox, MCF10A rerep, SW480 rereplic, KB-3-1 tox)
COCc1cc(/C=N\NC(=O)Cc2ccc(OC)cc2)ccc1OC	KB-V1 MDR tox 23.1µM, RORgamma inh inconclusive
N=C1S/C(=C\c2ccco2)C(=O)N1c1nccs1	Gal4-VP16 FLuc 0.22µM, MCF10A rerep inconclusive, RORgamma inh 0.018µM
Cc1cc2ncn(CC(O)COc3cccc(C(=O)O)c3)c2cc1C (stereo unspecified)	none
Cc1ccn2c(=O)c(C(=O)NCCc3ccc(S(N)(=O)=O)cc3)c(O)nc2c1	none (no result: Gal4-VP16 FLuc, MCF10A rerep, RORgamma inh, SW480 rereplic)
CSCCC(NS(=O)(=O)c1ccc(Cl)cc1)C(=O)OCc1cccc(Cl)c1 (stereo unspecified)	KB-V1 MDR tox inconclusive, MCF10A rerep inconclusive, SW480 rereplic inconclusive
COC(=O)C1=C[C@@H](C(=O)OC)C2C3=C(C(=O)[C@]2(C)NC(=O)c2ccccc2)[C@H](C)[C@@H]2C(=O)N(C)C(=O)[C@@H]2[C@@H]3C1 (stereo partly specified)	none (no result: KB-V1 MDR tox, MCF10A rerep, SW480 rereplic, KB-3-1 tox)
Cc1cc(C)c2c(c1)/C(=N/NC(=O)c1cc(C)oc1C)CCC2	MCF10A rerep inconclusive, SW480 rereplic 2.91µM
O=C(Nc1ccc(-c2nc3cc(Cl)ccc3o2)cc1)C1CCCO1 (stereo unspecified)	KB-V1 MDR tox 10.3µM, Gal4-VP16 FLuc inconclusive, MCF10A rerep inconclusive
CCn1nc(C)c(CN2CCC(n3nccc3NC(=O)Cc3ccccc3)CC2)c1C	KB-V1 MDR tox inconclusive
COCCN(CCOC)S(=O)(=O)c1ccc(C(=O)Nc2ccncc2)cc1	KB-V1 MDR tox inconclusive
O=C(Nc1nc2ccccc2n1CCOc1ccccc1)c1ccco1	KB-V1 MDR tox inconclusive, Gal4-VP16 FLuc 5.01µM, RORgamma inh 2µM, SW480 rereplic inconclusive, KB-3-1 tox inconclusive
CC(=O)Nc1ccn(C2CC3OCC(NC(=O)C(Cc4ccccc4)NC(=O)OC(C)(C)C)C3O2)c(=O)n1 (stereo unspecified)	none (no result: KB-V1 MDR tox, MCF10A rerep, SW480 rereplic, KB-3-1 tox)
Cn1ncc2c(NNC(=O)c3ccc(Cl)cc3Cl)ncnc21	KB-V1 MDR tox inconclusive, Gal4-VP16 FLuc 7.1µM, RORgamma inh 6.3µM
O=c1/c(=C/c2ccccn2)sc2n1CN(c1ccccc1)CN=2	RORgamma inh inconclusive, SW480 rereplic inconclusive
CC(=O)c1ccc(NC(=S)NN2C(C)CCCC2C)cc1 (stereo unspecified)	Gal4-VP16 FLuc inconclusive, RORgamma inh 8.91µM
COc1cccc(/C=N/NC(=O)c2ccc(OCc3cccc(Br)c3)cc2)c1	RORgamma inh 14.1µM
CCOC(=O)N1CCN(CC(O)COc2ccc(OC)cc2C(C)(C)C)CC1 (stereo unspecified)	KB-V1 MDR tox 3.7µM
COc1ccccc1C1CCCN1Cc1nc(-c2ccc(C)s2)oc1C (stereo unspecified)	KB-V1 MDR tox inconclusive, MCF10A rerep inconclusive, RORgamma inh inconclusive
C[C@]12C=CC(=O)N[C@@H]1CC[C@@H]1C2CC[C@]2(C)C(C(=O)Nc3cc(C(F)(F)F)ccc3C(F)(F)F)CC[C@@H]12 (stereo partly specified)	none (no result: KB-V1 MDR tox, KB-3-1 tox)
O=C(NCc1nnnn1-c1ccc(F)cc1)c1ccc([N+](=O)[O-])o1	KB-V1 MDR tox inconclusive, MCF10A rerep inconclusive, SW480 rereplic inconclusive, KB-3-1 tox 18µM (no result: Gal4-VP16 FLuc, RORgamma inh)
COc1ccc(S(=O)(=O)Nc2cccc(N(C)S(C)(=O)=O)c2)cc1Br	KB-V1 MDR tox 15µM, Gal4-VP16 FLuc inconclusive, RORgamma inh inconclusive
Nc1nc(CSC(=S)N2CCN(c3ccccc3)CC2)nc(Nc2ccccc2)n1	KB-V1 MDR tox 3.3µM
Cc1ccc(NC(=O)CSc2nnc(-c3ccccc3Br)o2)cc1C	KB-V1 MDR tox inconclusive, KB-3-1 tox inconclusive
COc1ccccc1-c1noc(-c2ccc(N3CCOCC3)c([N+](=O)[O-])c2)n1	none (no result: Gal4-VP16 FLuc, MCF10A rerep, RORgamma inh, SW480 rereplic)
NC(=O)C1(N2CCCCC2)CCN(C(=O)c2cc(COc3c(F)cccc3F)on2)CC1	KB-V1 MDR tox inconclusive (no result: Gal4-VP16 FLuc, MCF10A rerep, RORgamma inh, SW480 rereplic)
Cn1cccc1C(=O)N1CCC2(CC1)CCN(c1ccc(-c3ccccc3)cc1)CC2	none (no result: KB-V1 MDR tox, MCF10A rerep, SW480 rereplic, KB-3-1 tox)

High-throughput results deposited in PubChem BioAssay by National Center for Advancing Translational Sciences (NCATS).
